According to PubChem BioAssay AID1159580 (chemical genetic matrix, 2015):
Values joined by “and” are separate entries in the source; they are usually repeats but may differ in a detail not shown here. Identical values can stand only once. Screen size: about 5,500 compounds; about 2,000 (36%) were called active. Inconclusive results (about 18%) are left out. No stated cut-off is given here; in the data, active means normalized growth mostly below about 0.91 (no sharp cut-off); inconclusive means no clear call, values can overlap the other calls; inactive means mostly above about 0.92. Some of the results follow.

Assay: chemical genetic growth profiling, strain panel (AID 1159580);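 further: tested at 20 µM; growth read once vehicle control cultures reached saturation at 30 °C; 1 = growth at the plate median or of vehicle wells; lower values mean less growth of the strain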
Conditions: S. cerevisiae deletion strains, growth OD

Measured: normalized growth

CC[C@@H]1[C@@H](O)N2C3C[C@H]1C1C(O)[C@]4(C[C@@H]12)c1ccccc1N(C)[C@@H]34 (some centres not stated)
inactive: locus YAL013W, strain DEP1, active compounds read low 0.992 | locus YAL021C, strain ccr4, active compounds read low 1.01 | locus YAL026C, strain drs2, active compounds read low 1.04 | locus YAL030W, strain snc1, active compounds read low 1.05 | locus YBL061C, strain skt5, active compounds read low 1.04 | locus YBR009C, strain hhf1, active compounds read low 1.02 | locus YBR021W, strain FUR4, active compounds read low 0.989 | locus YBR023C, strain chs3, active compounds read low 1.05 | locus YBR171W, strain sec66, active compounds read low 1.07 | locus YBR229C, strain ROT2, active compounds read low 0.991 | locus YBR231C, strain swc5, active compounds read low 0.999 | locus YBR279W, strain paf1, active compounds read low 1.04 | locus YCL011C, strain gbp2, active compounds read low 1.02 | locus YCL016C, strain dcc1, active compounds read low 1.02 | locus YCL029C, strain bik1, active compounds read low 0.956 | locus YCL061C, strain MRC1, active compounds read low 1.04 | locus YCL069W, strain vba3, active compounds read low 1.04 | locus YCR088W, strain abp1, active compounds read low 1.04 | locus YDL005C, strain med2, active compounds read low 1.05 | locus YDL035C, strain GPR1, active compounds read low 1.01 | locus YDL040C, strain nat1, active compounds read low 1.03 | locus YDL074C, strain BRE1, active compounds read low 0.972 | locus YDL101C, strain DUN1, active compounds read low 0.984 | locus YDL134C, strain PPH21, active compounds read low 0.986 | locus YDL185W, strain tfp1, active compounds read low 0.963 | locus YDL192W, strain arf1, active compounds read low 0.984 | locus YDR001C, strain nth1, active compounds read low 1.02 | locus YDR069C, strain doa4, active compounds read low 1.04 | locus YDR101C, strain arx1, active compounds read low 0.981 | locus YDR137W, strain rgp1, active compounds read low 1.04 | locus YDR150W, strain NUM1, active compounds read low 1 | locus YDR159W, strain sac3, active compounds read low 0.974 | locus YDR162C, strain NBP2, active compounds read low 0.998 | locus YDR195W, strain ref2 1.03 | locus YDR297W, strain sur2, active compounds read low 1.03 | locus YDR318W, strain mcm21, active compounds read low 0.972 | locus YDR334W, strain swr1, active compounds read low 1.03 | locus YDR335W, strain msn5, active compounds read low 1.03 | locus YDR388W, active compounds read low 0.978 | locus YDR392W, strain spt3, active compounds read low 0.93 | locus YDR502C, strain sam2, active compounds read low 1 | locus YEL003W, strain gim4, active compounds read low 1.03 | locus YEL037C, strain rad23, active compounds read low 1.02 | locus YEL061C, strain CIN8 (second series), active compounds read low 1.04 | locus YEL061C, strain CIN8, active compounds read low 0.995 | locus YER015W, strain faa2, active compounds read low 1.02 | locus YER016W, strain bim1, active compounds read low 1.01 | locus YER110C, active compounds read low 0.977 | locus YER111C, strain swi4, active compounds read low 1.06 | locus YER155C, strain BEM2 (second series), active compounds read low 0.983 | locus YER155C, strain BEM2, active compounds read low 0.991 | locus YER167W, strain BCK2, active compounds read low 0.989 | locus YFR010W, strain ubp6, active compounds read low 1.02 | locus YGL078C, strain dbp3, active compounds read low 0.978 | locus YGL086W, strain mad1, active compounds read low 0.992 | locus YGL167C, strain pmr1, active compounds read low 1.03 | locus YGL173C, strain kem1, active compounds read low 1.02 | locus YGL227W, strain vid30, active compounds read low 1.05 | locus YGL240W, strain doc1, active compounds read low 0.979 | locus YGL248W, strain PDE1, active compounds read low 0.991 | locus YGL253W, strain hxk2, active compounds read low 1.04 | locus YGR078C, strain PAC10, active compounds read low 0.984 | locus YGR135W, strain pre9, active compounds read low 0.96 | locus YGR229C, strain SMI1, active compounds read low 1 | locus YGR252W, strain gcn5, active compounds read low 1 | locus YHR013C, strain ard1, active compounds read low 1.03 | locus YHR027C, strain rpn1, active compounds read low 1.02 | locus YHR030C, strain SLT2, active compounds read low 0.993 and 0.984 | locus YHR079C, strain IRE1 (second series), active compounds read low 0.965 | locus YHR079C, strain IRE1, active compounds read low 0.981 | locus YHR094C, strain hxt1, active compounds read low 0.983 | locus YHR129C, strain ARP1, active compounds read low 0.982 | locus YHR142W, strain chs7, active compounds read low 1.1 | locus YHR200W, strain rpn10, active compounds read low 0.981 | locus YIL066C, strain RNR3, active compounds read low 0.993 | locus YIL073C, strain SPO22, active compounds read low 0.997 | locus YIL125W, strain kgd1, active compounds read low 0.981 | locus YIR030C, strain dcg1, active compounds read low 0.984 | locus YJL092W, strain hpr5, active compounds read low 1.04 | locus YJL095W, strain BCK1 (second series), active compounds read low 1.01 | locus YJL095W, strain BCK1, active compounds read low 0.966 and 1.01 | locus YJL115W, strain asf1, active compounds read low 1.07 | locus YJL129C, strain trk1, active compounds read low 1.06 | locus YJL134W, strain LCB3, active compounds read low 0.993 | locus YJL154C, strain vps35, active compounds read low 1.03 | locus YJL164C, strain tpk1, active compounds read low 1.04 | locus YJL166W, strain qcr8, active compounds read low 1.04 | locus YJL168C, strain set2, active compounds read low 0.97 | locus YJL187C, strain SWE1 (second series), active compounds read low 0.979 | locus YJL187C, strain SWE1, active compounds read low 1.02 | locus YJR043C, strain POL32, active compounds read low 0.973 | locus YJR066W, strain TOR1, active compounds read low 0.926
